Experimental data from the OligoGym collection.

molecular target: ZNF383; experiment: pooled miR-30 sensor sort-seq; sequence = guide strand; settings: shRNA

Going from TTGAACAAGCTTTGAGCTCTGG to TCTCTGATGTTGAACAAGCTTT, the sensor-assay potency score (higher = more potent) falls from 0.42 to -0.743.

First: TTCTATTTCATAAACTTCCTTC
Second: TTCTTTAGAGATAATAACTTGG
The sensor-assay potency score (higher = more potent) of the first is higher: -0.0685 for the first, -0.196 for the second.

Compared with TAACTTGGTTTCACACATCGAT, TTGAATAAATTGTGAGTTCTGA is lower in sensor-assay potency score (higher = more potent): 0.203 for the first, -0.124 for the second.

Compared with TATATTCCAAAACATCTCCAAA, TAAATTGTGAGTTCTGACTAAA is higher in sensor-assay potency score (higher = more potent): -1.29 for the first, -0.929 for the second.

Going from TAACATGTGAACCACAACTAAA to TTGAGCAATAACTAAAGGCCTT, the sensor-assay potency score (higher = more potent) rises from -1.41 to -0.458.

Sequence TAAGATTTGAGCAATAACTAAA has a sensor-assay potency score (higher = more potent) of -1.31.

molecular target: ZNF384; experiment: as above; settings: shRNA

Going from TTTATCTTTGTTGTGTTGCCGT to TTGAGCTTGAGCCTGGGCCTGG, the sensor-assay potency score (higher = more potent) falls from 0.173 to -0.952.

First: TTGTGTTCTCGATCTGACCTGA
Second: TTGATGAACATTGTGTTCTCGA
The sensor-assay potency score (higher = more potent) of the first is lower: 0.373 for the first, 0.78 for the second.

Sequence AATGTCAGTGAGCACATCCGGC has a sensor-assay potency score (higher = more potent) of -0.852.
